Values of other authors, collected in PubChem BioAssay AID977611.
Hit rate of the full screen: of about 3,900 compounds, about 3,900 (100%) were called active. The limit is not given here; nearly all actives have Kd up to about 4200 µM. The set was probably picked from earlier hits. The list shows a part of the results. Starred links: 1 amine or outer side, 2 acyl side, 3 side chain; linkers in the order of their positions; H or OH if unused. *1 amine or outer side, *2 acyl side, *3 side chain or, on linkers, in order; H or OH if unused. Where a SMILES comes first, the peptide text is derived from it. Non-standard residues stand in square brackets, D forms with d. Square brackets hold non-standard residues; d marks the D form. Residues, ends and D or L forms follow the SMILES beside them. Peptide text beside a SMILES is read from it. [ ]: non-standard residue; d: D form. ξ: configuration not given here. X1 = O=C([C@H](Cc1ccc(O[P+](O)(O)O)cc1)N[*:1])[*:2]; Thr(P(OH)3+) = C[C@@H](O[P+](O)(O)O)[C@H](N)C(=O)O; Orn(CH(NH2)2) = NC(N)NCCC[C@H](N)C(=O)O; ξE = NC(CCC(=O)O)C(=O)O

Assay: PubChem AID 977611
Details: PDB protein-ligand complexes, literature Kd

O=C1C=C(O)C=CC1S(=O)(=O)n1cc2ccc(O)cc2c1 (stereo unspecified)
Kd (PDB entry 4mpe): 426 nM (active)

C/C(O)=[N+](/O)CCC[C@@H]1NC(=O)CNC(=O)CNC(=O)CNC(=O)C(CCCN(O)C(C)O)NC(=O)[C@H](CCCN(O)C(C)O)NC1=O.[Fe] (stereo partly specified)
Kd (protein: Iron-compound ABC transporter, iron compound-binding protein, PDB entry 4hmq): 5.8 nM (active)

H-LLPTLPKLPSL-OH
Kd (protein: Ankyrin Repeat Domains of Human ANKRA2, PDB entry 3v2x): 4500 nM (active)

H-APTLPKLPSLS-OH
Kd (protein: Ankyrin Repeat Domains of Human ANKRA2, PDB entry 3v2o): 4900 nM (active)

C[C@@H](O)[C@H](N)C(=O)N[C@@H](CCCNC(N)N)C(=O)N[C@@H](CO)C(=O)N[C@@H](CCCCN)C(=O)N[C@@H](Cc1ccccc1)C(=O)N[C@@H](Cc1ccccc1)C(=O)N[C@@H](CC(N)=O)C(=O)O (H-T[Orn(CH(NH2)2)]SKFFN-OH)
Kd (protein: C-terminal domain of the Saccharomyces cerevisiae MUTL alpha (MLH1/PMS1) heterodimer, PDB entry 4fmo): 2940 nM (active)

CC(=O)N[C@H](C(=O)N[C@@H](CCCNC(N)N)C(=O)N[C@@H](CO)C(=O)N[C@@H](CCCCN)C(=O)N[C@@H](Cc1ccc(O)cc1)C(=O)N[C@@H](Cc1ccccc1)C(=O)N[C@@H](CCCCN)C(=O)O)C(C)C (Ac-V[Orn(CH(NH2)2)]SKYFK-OH)
Kd (protein: C-terminal domain of the Saccharomyces cerevisiae MUTL alpha (MLH1/PMS1) heterodimer, PDB entry 4fmn): 750 nM (active)

CC(C)C[C@H](NC(=O)[C@H](C)NC(=O)[C@H](CCC(=O)O)NC(=O)[C@H](CC(=O)O)NC(=O)[C@H](Cc1ccc(O)cc1)NC(=O)[C@H](CO)NC(=O)[C@@H]1CCCN1C(=O)[C@H](CC(C)C)NC(=O)CNC(=O)[C@@H](N)[C@@H](C)O)C(=O)N[C@@H](Cc1cnc[nH]1)C(=O)O (H-TGLPSYDEALH-OH)
Kd (protein: E3 ubiquitin-protein ligase NEDD4, PDB entry 2ez5): 3000 nM (active)

CC(=O)N[C@@H](Cc1cnc[nH]1)C(=O)N[C@@H](CO)C(=O)N[C@@H](CCCCN)C(=O)N[C@@H](Cc1ccc(O)cc1)C(=O)N1CCC[C@H]1C(=O)N[C@@H](CC(C)C)C(=O)N1CCC[C@H]1C(=O)N1CCC[C@H]1C(=O)N[C@@H](CC(C)C)C(=O)N1CCC[C@H]1C(=O)N[C@@H](CO)C(=O)N[C@@H](CC(C)C)C(N)=O (Ac-HSKYPLPPLPSL-NH2)
Kd (protein: Tyrosine-protein kinase HCK, PDB entry 2oi3): 230 nM (active)

H-DADTLLHFATESTPD-OH
Kd (protein: Beta-catenin-interacting protein 1, PDB entry 1t08): 3100 nM (active)

H-HPVGDADYFEY-OH
Kd (protein: LA class I histocompatibility antigen, B-35 alpha chain HLA-B 35:01, PDB entry 4pr5): 2200 nM (active)
Kd (protein: MHC class I antigen HLA-B 35:08, PDB entry 4prd): 25400 nM (active)
Kd (protein: MHC class I antigen-Beta-2-microglobulin, PDB entry 4prh): 25400 nM (active)

H-EPPLNPHGSARAEVHA-OH
Kd (protein: WD repeat-containing protein 5, WDR5, PDB entry 4esg): 2760 nM (active)

H-HPVGEADYFEY-OH
Kd (protein: MHC class I antigen-Beta-2-microglobulin, PDB entry 4pri): 93200 nM (active)

H-ANPHGAARAEVY-OH
Kd (protein: WD repeat-containing protein 5, WDR5, PDB entry 4erz): 88 nM (active)

CC(C)C[C@H](NC(=O)[C@H](CC(=O)O)NC(=O)[C@H](Cc1ccc(O)cc1)NC(=O)[C@H](CC(C)C)NC(=O)[C@H](CCC(=O)O)NC(=O)[C@H](Cc1cnc[nH]1)NC(=O)[C@H](CC(C)C)NC(=O)[C@@H](NC(=O)[C@@H]1CCCN1C(=O)[C@@H]1CCCN1)[C@@H](C)O)C(=O)O (H-PPTLHELYDL-OH)
Kd (protein: Retinoblastoma-associated protein, PDB entry 2r7g): 900 nM (active)

CC[C@H](C)[C@H](NC(=O)[C@H](Cc1ccc(O)cc1)NC(=O)[C@@H](N)C(C)C)C(=O)N[C@@H](Cc1cnc[nH]1)C(=O)N1CCC[C@H]1C(=O)N[C@@H](Cc1ccccc1)C(=O)O
Kd (protein: Aminopeptidase N, PDB entry 4fys): 15000 nM (active)

H-HPVAEADYFEY-OH
Kd (protein: HLA class I histocompatibility antigen, B-35 alpha chain, PDB entry 4prn): 2200 nM (active)
Kd (protein: MHC class I antigen HLA-B 35:08, PDB entry 4prb): 132000 nM (active)

H-TLVSMPPLPGLDLAGS-OH
Kd (protein: Ankyrin Repeat Domains of Human DNA-binding protein RFXANK, PDB entry 3v30): 184000 nM (active)

H-HPVGQADYFEY-OH
Kd (protein: LA class I histocompatibility antigen, B-35 alpha chain HLA-B 35:011, PDB entry 4pra): 2200 nM (active)
Kd (protein: MHC class I antigen HLA-B 35:08, PDB entry 4pre): 181000 nM (active)
Kd (protein: MHC class I antigen-Beta-2-microglobulin, PDB entry 4prp): 2200 nM (active)

COc1cc(NC(=O)C[C@@]2(C)C[C@H](c3cccc(Cl)c3)[C@@H](c3ccc(Cl)c(F)c3)N([C@H](CS(=O)(=O)C(C)(C)C)C3CC3)C2=O)ccc1C(=O)O
Kd (protein: E3 ubiquitin-protein ligase Mdm2, PDB entry 4wt2): 0.038 nM (active)

CSCC[C@H](NC(=O)[C@H](CC(C)C)NC(=O)[C@H](CCCNC(N)N)NC(=O)[C@@H](N)CC(N)=O)C(=O)N[C@@H](CC(C)C)C(=O)N[C@H](C(=O)NCC(=O)O)[C@@H](C)O (H-N[Orn(CH(NH2)2)]LMLTG-OH)
Kd (protein: Chaperone protein DnaK, PDB entry 4ezx): 1600 nM (active)

CC(C)C[C@H](NC(=O)[C@H](CC(C)C)NC(=O)[C@H](CCCNC(N)N)NC(=O)[C@@H](N)CC(N)=O)C(=O)N[C@@H](CC(C)C)C(=O)N[C@H](C(=O)NCC(=O)O)[C@@H](C)O
Kd (protein: Chaperone protein DnaK, PDB entry 4ezw): 1000 nM (active)

COc1cc(OC)c2c(=O)[nH]c(-c3cc(C)c(O)c(C)c3)nc2c1
Kd (protein: Bromodomain-containing protein 2, PDB entry 4mr5): 251 nM (active)
Kd (protein: Bromodomain-containing protein 4, PDB entry 4mr3): 1140 nM (active)

COc1ccc(Nc2nc3cc(C(=O)O)ccc3n2Cc2ccccc2C(F)(F)F)cc1F
Kd (protein: KINESIN-LIKE PROTEIN KIF11, PDB entry 3zcw): 650 nM (active)

CC(C)C[C@H](NC(=O)[C@H](CC(N)=O)NC(=O)[C@@H](N)CCCNC(N)N)C(=O)N[C@@H](Cc1ccccc1)C(=O)NCC(=O)N1CCC[C@H]1C(=O)O (H-[Orn(CH(NH2)2)]NLFGP-OH)
Kd (protein: phospho-CDK2/cyclin A, PDB entry 1h27): 2500 nM (active)

C[C@@H](O)[C@H](N)C(=O)N[C@@H](CC(N)=O)C(=O)N[C@@H](CCC(=O)O)C(=O)N[C@@H](Cc1ccc(O[P+](O)(O)O)cc1)C(=O)N[C@H](C(=O)N[C@@H](CCC(=O)O)C(=O)NCC(=O)N1CCC[C@H]1C(=O)N[C@H](C(=O)O)[C@@H](C)O)[C@@H](C)O (H-TNE[X1]TEGPT-OH)
Kd (protein: E3 ubiquitin-protein ligase CBL, PDB entry 3bum): 320 nM (active)

C[C@@H](O)[C@H](NC(=O)[C@H](CC(N)=O)NC(=O)[C@@H](N)CCCNC(N)N)C(=O)N[C@@H](CC(N)=O)C(=O)N[C@@H](CCC(=O)O)C(=O)N[C@@H](Cc1ccc(O[P+](O)(O)O)cc1)C(=O)N[C@H](C(=O)N[C@@H](CCC(=O)O)C(=O)NCC(=O)N1CCC[C@H]1C(=O)O)[C@@H](C)O[P+](O)(O)O (H-[Orn(CH(NH2)2)]NTNE[X1][Thr(P(OH)3+)]EGP-OH)
Kd (protein: E3 ubiquitin-protein ligase CBL c-Cbl TKB domain, PDB entry 3ob1): 3830 nM (active)

CC(C)C[C@H](NC(=O)[C@H](CS)NC(=O)[C@H](CCC(=O)O)NC(=O)[C@H](Cc1ccc(O)cc1)NC(=O)CNC(=O)[C@H](Cc1ccc(O)cc1)NC(=O)C(CCC(=O)O)NC(=O)[C@H](CCC(=O)O)NC(=O)[C@@H](N)CC(=O)O)C(=O)N[C@@H](CC(=O)O)C(=O)O (stereo partly specified) (H-DE[ξE]YGYECLD-OH)
Kd (protein: AP-2 complex subunit mu-1, PDB entry 2pr9): 42.2 nM (active)

CC(C)C[C@H](NC(=O)[C@@H](N)CC(=O)O)C(=O)N[C@@H](Cc1ccc(O)cc1)C(=O)NCC(=O)O (H-DLYG-OH)
Kd (protein: E3 ubiquitin-protein ligase RNF31 HOIP PUB Domain, PDB entry 4p0a): 30300 nM (active)

CNc1ncnc2c1ncn2[C@@H]1O[C@H](CO)[C@@H](O)[C@H]1O
Kd (protein: YTH domain-containing family protein 2 YTH-YTHDF2, PDB entry 4rdn): 1200 nM (active)

O[C@@H]1[C@H](O)[C@@H](CO[P+](O)(O)O)O[C@H]1n1cnc2c(NCc3ccco3)ncnc21
Kd (protein: 2'-deoxynucleoside 5'-phosphate N-hydrolase 1, DNPH1 (RCL), PDB entry 4kxn): 800 nM (active)
